In PubChem BioAssay (EPA / NIEHS):
Activity calls are given as the source filed them. Rule for the calls: active = hit-call score of the fitted dose curve at least 0.9, where 1 is the maximum; inactive = score below 0.9.

What was measured:
[1] = CCTE_Shafer_MEA_acute_spike_number: CCTE's Neural Acute Assay for Total Number of Spikes, Shafer Lab (AID 2284008);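 note: curve fitted for decrease in spike count so AC50 reflects inhibitors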
Summary of the method: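 Read-out is the total spike count over 40 min, expressed as percent change from each well's own pre-treatment baseline and fitted in the loss direction against DMSO. Rat cortical neurons were exposed at 0.03-40 uM on DIV 13 or 15.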

[2] = CCTE_Shafer_MEA_acute_firing_rate_mean: CCTE's Neural Acute Assay for Mean Firing Rate, Shafer Lab (AID 2284009);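 note: analyzed for loss of signal so actives lower firing rate relative to DMSO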
Summary of the method: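 Rat cortical neuron cultures matured to DIV 13 or 15, equilibrated 20 min at 37 C, then recorded 40 min for baseline. Compound (0.03-40 uM) added and a further 40 min recorded; percent change in mean firing rate calculated per well.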

[3] = CCTE_Shafer_MEA_acute_burst_number: CCTE's Neural Acute Assay for Single-Electrode Bursts, Shafer Lab (AID 2284013)
Summary of the method: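 Percent change in single-electrode burst number per well, from 40-min recordings taken before and after adding compound (0.03-40 uM) to primary rat cortical neurons on MEA plates at DIV 13 or 15, 37 C.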

[4] = CCTE_Shafer_MEA_acute_burst_duration_mean: CCTE's Neural Acute Assay for Mean Burst Duration, Shafer Lab (AID 2284014);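 note: hits are decreases in mean burst duration relative to DMSO controls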
Summary of the method: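 Rat cortical cultures, DIV 13/15; 40 min baseline, then 40 min with compound (0.03-40 uM), 37 C. Spikes: 300-5000 Hz band-pass, 8x rms threshold. Read-out: % change in mean single-electrode burst duration, DMSO-referenced, loss direction.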

[5] = CCTE_Shafer_MEA_acute_per_burst_spike_number_mean: CCTE's Neural Acute Assay for Average Number of Spikes Per Burst, Shafer Lab (AID 2284015);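 note: hits are decreases in mean spikes per burst versus baseline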
Summary of the method: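 We recorded spontaneous network firing of rat cortical neurons for 40 min before and 40 min during exposure to compound at 0.03-40 uM, at 37 C. Spikes were detected adaptively at 8x rms noise, and the change in average spikes per burst was fitted against DMSO.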

[6] = CCTE_Shafer_MEA_acute_interburst_interval_mean: CCTE's Neural Acute Assay for Mean Interburst Interval, Shafer Lab (AID 2284016);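 note: percent change of mean interburst interval versus each well's own pre-dose baseline; curves fitted for decrease in interburst interval relative to DMSO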
Summary of the method: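 MEA recording of spontaneous network bursting in primary rat cortical cultures; mean interburst interval was compared before and after a 40-min compound exposure (0.03-40 uM) and expressed as percent change, relative to DMSO.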

[7] = CCTE_Shafer_MEA_acute_burst_percentage_mean: CCTE's Neural Acute Assay for Percentage of Spikes in a Burst, Shafer Lab (AID 2284017);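 note: curve fitted for loss of signal so potency reflects decreased burst percentage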
Summary of the method: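 Compounds were tested at 0.03-40 uM on primary rat cortical neuron networks grown over microelectrodes, with at least three wells per compound. Spontaneous firing was recorded for 40 min before and 40 min after dosing, and the change in burst percentage was computed per well.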

[8] = CCTE_Shafer_MEA_acute_burst_percentage_std: CCTE's Neural Acute Assay for Standard Deviation of Burst Percentage, Shafer Lab (AID 2284018);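 note: fitted in the negative direction so actives lower burst percentage SD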
Summary of the method: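 Rat primary cortical neurons on 48-well MEAs, DIV 13 or 15, 37 C. 40-min baseline then 40-min recording with compound (0.03-40 uM); well-level SD of per-electrode burst spike percentage, expressed as percent change from baseline.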

[9] = CCTE_Shafer_MEA_acute_per_network_burst_spike_number_mean: CCTE's Neural Acute Assay for Average Number of Spikes in a Network Burst, Shafer Lab (AID 2284019)
Summary of the method: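 Rat cortical cultures, DIV 13/15; spike threshold 8x rms noise, 300-5000 Hz band-pass, 12.5 kHz sampling; wells need >/= 10 active electrodes. Compound 0.03-40 uM, 40 min, 37 C; % change vs own baseline, DMSO negative control.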

[10] = CCTE_Shafer_MEA_acute_per_network_burst_spike_number_std: CCTE's Neural Acute Assay for Standard Deviation of Number of Spikes in a Network Burst, Shafer Lab (AID 2284020);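 note: fitted for decrease in spike-number SD versus DMSO so actives lower it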
Summary of the method: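 Rat cortical cultures, DIV 13/15, 37 C; 20-min stabilisation, 40-min baseline, compound 0.03-40 uM, 40-min re-record. Spikes detected at 8x rms noise (300-5000 Hz band-pass). Readout: % change from baseline in per-burst spike-number SD.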

[11] = CCTE_Shafer_MEA_acute_per_network_burst_electrodes_number_mean: CCTE's Neural Acute Assay for Mean Number of Electrodes in a Network Burst, Shafer Lab (AID 2284021);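 note: curves fitted for decreases only so hits reduce electrodes per burst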
Summary of the method: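 Primary rat cortical networks, mwMEA, 37 C. 20 min stabilization, 40 min baseline, compound 0.03-40 uM, 40 min re-record. Wells need >=10 active electrodes; percent change per well, negative fitting direction.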

[12] = CCTE_Shafer_MEA_acute_network_burst_percentage: CCTE's Neural Acute Assay for Percentage of Network Bursts, Shafer Lab (AID 2284022);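 note: curves fitted for loss so actives lower network burst percentage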
Summary of the method: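 Readout is the fraction of spikes falling in network bursts, expressed as per-well percent change from a 40-min pre-exposure baseline. Primary rat cortical neurons on MEA were exposed to 0.03-40 uM compound on DIV 13 or 15 and recorded for 40 min at 37 C.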

For `CCN=C1C=CC(=C(c2ccc(N(CC)CC)cc2)c2ccc(N(CC)CC)cc2)c2ccccc21`, the AC50 [1] was 559 nM (active), the AC50 [2] was 559 nM (active) and the AC50 [3] was 545 nM (active). For the same compound, the outcome [4] was “inactive”, the AC50 [5] was 518 nM (active) and the AC50 [6] was 361 nM (active). The AC50 [7] was 549 nM (active), the outcome [8] was “inactive” and the outcome [9] was “inactive”. For the same compound, the AC50 [10] was 718 nM (active), the AC50 [11] was 498 nM (active) and the AC50 [12] was 762 nM (active).
